Test results published in the supplement of paper PMC3334620.
Whole data set: some 33,000 sequences, median “E-score (-0.5 to 0.5)” near -0.035, cut for the highest 2% near 0.34. For the sample, the highest values were picked, then their nearest neighbours and some sequences at random.

Molecular target: T1, Mot3 (UniProt P54785)
T1 sequence: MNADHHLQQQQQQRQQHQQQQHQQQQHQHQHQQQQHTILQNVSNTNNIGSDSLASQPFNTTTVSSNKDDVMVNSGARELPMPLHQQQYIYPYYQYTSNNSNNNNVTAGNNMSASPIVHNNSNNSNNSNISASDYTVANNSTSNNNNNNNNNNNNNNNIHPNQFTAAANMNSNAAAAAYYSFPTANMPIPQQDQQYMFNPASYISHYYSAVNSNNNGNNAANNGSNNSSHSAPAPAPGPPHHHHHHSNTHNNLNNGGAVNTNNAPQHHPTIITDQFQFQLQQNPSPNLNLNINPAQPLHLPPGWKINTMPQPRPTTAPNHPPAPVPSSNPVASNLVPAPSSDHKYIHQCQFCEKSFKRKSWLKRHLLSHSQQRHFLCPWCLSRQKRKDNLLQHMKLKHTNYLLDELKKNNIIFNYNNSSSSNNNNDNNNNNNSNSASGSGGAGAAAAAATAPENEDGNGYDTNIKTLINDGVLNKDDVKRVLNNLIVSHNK
Assay: PBM E-score (8-mer binding enrichment) (E-score (-0.5 to 0.5)); higher = stronger / more preferred TF binding
Details: protein concentration: 200 nM; construct: GST-full length
Procedure: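 Universal 'all 10-mer' protein binding microarrays (Agilent AMADID 015681) probed with GST-tagged S. cerevisiae TFs (full-length or DBD) made by in vitro transcription/translation (PURExpress), about 100-200 nM. Bound TF was detected with fluorescent anti-GST. Each ungapped 8-mer (which stands for itself and its reverse complement) is scored by the PBM enrichment score (E-score), a modified Wilcoxon-Mann-Whitney statistic from -0.5 to +0.5, computed with the Universal PBM Analysis Suite. Scale: above 0.35 generally sequence-specific binding.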

In order of rising “PBM E-score” value:
1. AGAGCCTC  -0.422
2. AGTGCCGC  -0.373
3. AGTGCCAC  -0.35
4. GTCAGGGA  -0.339
5. CCCTCTCG  -0.33
6. CCCTGGTC  -0.315
7. CTCAGGGC  -0.29
8. GGGAACCC  -0.279
9. AGGGTCCG  -0.269
10. ACCGACCC  -0.256
11. CTCAGGGA  -0.251
12. CGGAACCG  -0.249
13. GGACACCA  -0.23
14. ACTGTTGG  -0.221
15. CGGAACAG  -0.216
16. ATGGGAGC  -0.193
17. AGAACGCT  -0.186
18. CTACTGGC  -0.182
19. ACTCGCCC  -0.179
20. GGGAACCA  -0.175
21. GTCCTCCA  -0.175
22. CAAGTCGA  -0.156
23. AGGAGTGC  -0.146
24. ACCTCTCC  -0.144
25. AGGTCGAG  -0.141
26. ACACTCCA  -0.141
27. CTTCCACA  -0.14
28. AAATGGGG  -0.133
29. TGGAACCA  -0.133
30. CTCAGGCC  -0.129
31. CTTCTCAC  -0.125
32. AGGATACT  -0.12
33. AGTCCCAT  -0.115
34. ACGCTTTG  -0.111
35. CGTGCCGC  -0.111
36. CGCCCAAG  -0.105
37. GGTAGGGA  -0.104
38. AGTAGGCC  -0.1
39. TTAGCTAA  -0.0988
40. CTTCGGTC  -0.0958
41. ATCTCTTG  -0.0945
42. ACGGTTTG  -0.0879
43. CCTTTCTC  -0.0866
44. TGTCTCAA  -0.078
45. AGTGCCAG  -0.0756
46. TGAGAGAA  -0.0743
47. GAGATTGA  -0.0729
48. TCGGCTAA  -0.0724
49. ATCTGAAA  -0.0689
50. AGTTCGCG  -0.0658
51. ACCATCAA  -0.0603
52. CGGAACCC  -0.0527
53. ATCAGGCC  -0.0425
54. ACGAACCT  -0.0403
55. AGACAGAT  -0.0373
56. CCACACCG  -0.0267
57. CGTAGGCC  -0.0263
58. CCTCTAGA  -0.0256
59. AATTCCGG  -0.0255
60. AGTGTCGC  -0.0232
61. ACGAACAG  -0.0228
62. GATTAGCA  -0.0223
63. CGCTCAAG  -0.0197
64. CAATTGAA  -0.0107
65. CGGATCAC  -0.00917
66. CTAGCGGA  -0.00619
67. CGTGCCCC  0.00946
68. GGGAACAC  0.0104
69. CGGAACAC  0.0144
70. ATGAACCG  0.0149
71. GGCGTGAC  0.017
72. AGTGTCTA  0.0204
73. ATCCTGCG  0.0225
74. CGGAACAA  0.0225
75. ATCAGGCG  0.0225
76. GGGAGGTA  0.0239
77. AGTAGGCG  0.0255
78. AGTGCCGG  0.0259
79. CGAACTAA  0.031
80. GCATTCTA  0.0333
81. AGGGTAGG  0.0464
82. TGCTTCAA  0.0489
83. CACGGATG  0.0568
84. AGCAGAAT  0.059
85. ACTTTTCC  0.0601
86. GAATTATA  0.0628
87. ATCAACAG  0.0788
88. AAGAACGC  0.0817
89. TACTTTGA  0.0853
90. TAATTAGA  0.0891
91. GAATTACC  0.0992
92. ACCTGACA  0.105
93. AAGCAGAA  0.108
94. ACGAACAT  0.109
95. CAATTACC  0.12
96. TGGAACAA  0.136
97. AGTGCCCA  0.137
98. AAATTACT  0.138
99. AACTAGAT  0.138
100. ATGCTCAG  0.15
101. AGGATACA  0.157
102. CTTACATC  0.163
103. TCTATTCA  0.165
104. ATGTAACC  0.166
105. AGTACATC  0.166
106. ACAAAGCA  0.168
107. ACGCATGC  0.169
108. ACTACATC  0.173
109. AGAGCCTA  0.177
110. CTGTAACA  0.182
111. AAGAACCT  0.191
112. ATCACATG  0.195
113. GCGTAACA  0.196
114. ATGACCAG  0.199
115. AAGTAGGA  0.2
116. TAATTATA  0.206
117. ATCAACAA  0.224
118. AATACATT  0.235
119. AAATTACG  0.249
120. ATGAACAT  0.252
121. CAATTACG  0.26
122. GACAACAC  0.261
123. GGTAGGTA  0.269
124. GTCAGGAA  0.277
125. CGTAGGTA  0.285
126. AGTACATG  0.289
127. CATACATG  0.291
128. GGTGCCCA  0.293
129. AGGTAACT  0.297
130. CACAACAC  0.302
131. GTGTAAGA  0.312
132. AGGCAGCC  0.317
133. CTTACATA  0.319
134. AGGTAACC  0.321
135. ACTACATA  0.325
136. ATTAACAA  0.328
137. CTTAACAC  0.333
138. GTTACATA  0.333
139. ATCAACAT  0.339
140. AGAGCCTG  0.341
141. GTGTAACA  0.343
142. AACAACAC  0.349
143. CGTGCCCA  0.355
144. ATTACATC  0.356
145. AGGTAACA  0.357
146. ACTACATG  0.362
147. AAATTACA  0.365
148. GAATTACA  0.366
149. TAATTACA  0.372
150. ATGTAACA  0.373
151. CAATTACA  0.378
152. ATTAACAC  0.384
153. AGGAACAA  0.401
154. AGGAACAC  0.404
155. AGTGCCTC  0.405
156. ATTACATA  0.406
157. AATACATG  0.413
158. AGGAACCA  0.419
159. AGGAACAT  0.422
160. AGGAACAG  0.434
161. ATTACATG  0.435
162. AGGAACCG  0.442
163. AGGAACCC  0.444
164. AGGAACCT  0.458
165. CTCAGGCA  0.462
166. GTCAGGCA  0.469
167. CGTGCCTC  0.469
168. GGTAGGCA  0.473
169. ATCAGGCA  0.481
170. AGTAGGCA  0.481
171. CGTAGGCA  0.487
172. AGTGCCTG  0.49
